The entries come from a sample that favours hits as a whole.
Pf apPOL inh – Pf-apPOL inhibitors, biochemical, fluorescence. Plasmodium falciparum apicoplast DNA polymerase (apPOL). Recombinant Pf-apPOL, molecular beacon fluorescence, 1.5 h. inhibition, % at 10 µM. 0.25% of 210,000 active. AID 1794808, 2022
mHTT-CaM PPI inh – mutant huntingtin-calmodulin interaction inhibitors – biochemical, AlphaScreen, primary screen. inhibition, % at 15 µM. AlphaScreen His-mHTT/GST-CaM binding, luminescence. P42858. 3.6% of 190,000 active. AID 1671202, 2021
Of the large screens only hits and unclear results are named; the others gave an inactive call. Rule as the data show it: active = inhibition above about 50%; inactive = the rest.

CCN1C=C(Cc2cccs2)C2=C(C1)C(c1cccs1)C(C#N)=C(N)O2 (centres undefined)	mHTT-CaM PPI inh 72
O=[N+]([O-])c1cccc(C=Nc2ccc(I)cc2)c1O	none
Cc1cccc(OCCOCCn2ccnc2C)c1	none
COc1cc(CN2COc3ccc4c(c3C2)OC(=Cc2ccco2)C4=O)cc(OC)c1OC	mHTT-CaM PPI inh 51
CCOc1ccc(-c2csc(Nc3ccc(F)cc3)n2)cc1[N+](=O)[O-]	mHTT-CaM PPI inh 90.6
COc1cc(-c2nc3ccccn3c2N=Cc2cn[nH]c2-c2ccc(F)cc2)ccc1O	mHTT-CaM PPI inh 56.0
C#CCOc1cc(Br)c(/C=C2/NC(=O)NC2=O)cc1OC	none
CC1CCCN(S(=O)(=O)c2ccc(Cl)cc2)C1 (centres undefined)	none
COc1ccccc1CNC(=O)CN(C)S(=O)(=O)c1ccc2[nH]c3c(c2c1)CCCC3	mHTT-CaM PPI inh 58
CCOc1ccc(S(=O)(=O)NC(=O)c2ccccc2)cc1	none
O=C(COc1ccc(Cl)cc1)Nc1cc(F)c2[nH]c(=O)ccc2c1	none
N#Cc1ccccc1N=Cc1cc2c(cc1[N+](=O)[O-])OCO2	none
COc1cccc(NC(=O)N2CCN(c3ccc(Nc4cc(C)ccn4)nn3)CC2)c1	mHTT-CaM PPI inh 99.0
Cc1cccc(-c2cc3n(n2)CCCN(C(=O)Cc2ccccc2F)C3)c1	mHTT-CaM PPI inh 73
O=C(Cc1ccc(Cl)cc1)Nc1nnc(C2CC(=O)N(c3ccc(F)cc3)C2)o1 (centres undefined)	mHTT-CaM PPI inh 71
O=C(c1cc(S(=O)(=O)N2CCC3(CC2)OCCO3)ccc1F)N1CCOCC1	none
O=C(O)C1Sc2c(sc(=O)n2-c2ccccc2)C2c3ccccc3OC(=O)C12 (centres undefined)	none
COc1ccc(OC)c(NC(=O)c2ccc(SC)s2)c1	none (no result: mHTT-CaM PPI inh)
O=C(COc1ccc2c(c1)OCO2)NCCOc1ccc(-c2ccccn2)nn1	mHTT-CaM PPI inh 100.3
CCC(=O)N1CCN(c2ccc(F)c(Cl)c2)C(=O)C1C (centres undefined)	none
CC1C(=O)C(C)C(c2ccc(N(C)C)cc2)NC1c1ccc(N(C)C)cc1 (centres undefined)	mHTT-CaM PPI inh 77
CCCCCCCCN1C(=O)CCC1=O	none (no result: Pf apPOL inh)
O=C1OC(c2cccc(Br)c2)=N/C1=C\C=C\c1ccccc1	none
CCC(=O)NC(c1ccc(OC)c(OC)c1)c1cc([N+](=O)[O-])c2cccnc2c1O (centres undefined)	mHTT-CaM PPI inh 100
CCCNC(=O)c1cc(C)nc2ccc(Cl)cc12	none
CC(C)CN(CC(C)C)S(=O)(=O)N1CCC(C(=O)NCc2ccc(F)cc2Cl)CC1	none
COc1ccc(C(C[N+](=O)[O-])c2c[nH]c3ccccc23)cc1 (centres undefined)	none
Cc1nc2c(C(=O)NCCc3ccccc3)cnn2c(C)c1Cc1ccc(Cl)cc1	none
CCN(CC)CCNC(=O)CN1C(=O)/C(=C/c2ccc(Cl)cc2)Sc2ccccc21	mHTT-CaM PPI inh 59
O=C(NCC(F)(F)F)C1CCN(C(=O)CCSc2ccccc2)CC1	none
COc1ccc(C2=NOC(C(=O)Nc3ccccc3C(F)(F)F)C2)cc1 (centres undefined)	none
CC(=NOCC(=O)N=S(C)(=O)c1ccc(C)cc1)c1ccc(Cl)cc1 (centres undefined)	none (no result: mHTT-CaM PPI inh)
Cc1ccccc1-c1nnc2n1N=C(c1ccc3c(c1)OCO3)CS2	none (no result: Pf apPOL inh)
CC(Oc1ccc(Cl)cc1Cl)C(=O)Nc1ccncc1 (centres undefined)	none
Cn1c2ccccc2c2c(C(=O)NCc3ccco3)cn(C3CCCC3)c(=O)c21	none
COc1ccccc1CNC(=O)CSc1nc2nc(C)c(Cc3ccccc3)c(C)n2n1	none
Cc1nc2c(C(=O)NCCc3ccc(Cl)cc3)cnn2c(C)c1Cc1ccc(F)cc1	mHTT-CaM PPI inh 80.0
Cc1ccc(CNC(=O)c2c[nH]n3c(=O)cc(CSc4ccc(Cl)cc4)nc23)cc1	mHTT-CaM PPI inh 65
COC(=O)c1cccc(NC(=O)N2CC3CCCN3c3ccccc32)c1 (centres undefined)	mHTT-CaM PPI inh 69
CSc1nc2n(n1)C(c1ccccc1[N+](=O)[O-])C1=C(CCCC1=O)N2 (centres undefined)	none
C=CCNC(=O)c1cc2c(=O)n3cccc(C)c3nc2n(CC)c1=N	none
Cc1noc(-c2cccc(F)c2)c1C(=O)NCc1cccc2cccnc12	none
CCC1=C(C)/C(=C\c2[nH]c(C)c(CC)c2C)N=C1C	mHTT-CaM PPI inh 95
COc1ccc(CNC(=O)CCC(=O)N2CC3CCCN3c3ccccc32)c(OC)c1 (centres undefined)	none
Cc1cccc(NC(=O)c2cc3c(CO)cnc(C)c3oc2=Nc2ccc(C)c(C)c2)c1	none
CSc1oc(-c2ccc(C)cc2)nc1S(=O)(=O)c1ccccc1	none
CCN1c2cc(C)ccc2-n2cccc2C12CCN(C(=O)Nc1cccc(F)c1)CC2	mHTT-CaM PPI inh 72
Cc1cccc(C(=O)Nc2ccc3c(c2)Sc2ncccc2C(=O)N3C)c1	mHTT-CaM PPI inh 65
O=C(NCC(O)(c1ccccc1)C(F)(F)F)c1ccsc1 (centres undefined)	none
CC(C)(C)C(=O)N1CCCC1c1ccc(F)cc1 (centres undefined)	none
O=C(/C=C/c1ccccc1)Nc1c(-c2ccccc2)nc2ccccn12	mHTT-CaM PPI inh 61
COc1ccc(CNC(=O)c2cnn3c(C)c(Cc4cc(C)ccc4C)c(C)nc23)cc1	none
COCCC1CCN(C(=O)c2cncc(Br)c2)CC1	none
COc1ccc(S(=O)(=O)N2CCSC2c2ccc(OC)c(Br)c2)cc1 (centres undefined)	none
CCOc1ccc(S(=O)(=O)NCCO)cc1-c1nc2c(C(C)(C)C)nn(C)c2c(=O)[nH]1	none
CC(C)(C)CC(=O)NC(C)(C)C	none (no result: mHTT-CaM PPI inh)
Oc1ccc(/C=C/c2ccc3cccc(O)c3n2)cc1Br	mHTT-CaM PPI inh 62
CC1=C(C(N)=O)C(c2ccco2)C(C#N)=C(SCC(=O)Nc2cccc(Cl)c2C)N1 (centres undefined)	none
COc1ccc(N=Cc2cc([N+](=O)[O-])ccc2O)cc1	none
COc1ccc(C2(CNC(=O)c3ccccc3[N+](=O)[O-])CCCC2)cc1OC	mHTT-CaM PPI inh 100.0
COc1ccc(Nc2nc(-c3ccc(F)cc3F)cs2)cc1	none
COc1ccc(OC)c(CNC(=O)CN2CCN(C(=O)Nc3ccc(F)cc3)CC2=O)c1	none
Cc1nc(-c2nnc(NC(=O)CCSc3ccccc3)o2)cs1	none
O=C(Nc1ccc2c(c1)OCO2)C1CCN(c2cc(N3CCCC3)ncn2)CC1	mHTT-CaM PPI inh 60.6
O=C1CCN(S(=O)(=O)c2ccc3[nH]cc(C(=O)O)c(=O)c3c2)CC1	none
CCN(CCCNC(=O)c1cn(CC(C)C)c(=O)c2c1c1ccccc1n2C)c1cccc(C)c1	none
COc1cccc(CN2CCc3nc(N4CCN(C)CC4)ncc3C2)c1	none
